The text below walks through data of the supplement of paper PMC4466140.

One assay deals with SpBzz1-D2. The assay can be described thus: SPOT peptide array binding signal intensity (averaged, normalized) (arbitrary units (background-subtracted, floor 0; scale differs between SH3 domains)); higher = stronger binding of the SH3 domain to the peptide. In short, it runs like this:
(§1)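 GST-fused SH3 domains from four yeast species were expressed in E. coli BL21(DE3), purified on glutathione Sepharose and incubated at 10 μg/ml overnight at 4°C in TBS-based blocking buffer on cellulose membranes carrying synthetic 15-mer peptides, with cysteines replaced by serines. Bound protein was detected with anti-GST antibody, an HRP anti-mouse secondary and luminol, then imaged and quantified with Genespotter. Binding signal is the normalized, background-subtracted spot intensity averaged over replicates, in arbitrary units that differ between domains.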
Consider NNQRRKPLLLNIGDH, for which the “SPOT peptide array binding signal intensity” value is no more than 0.

Another assay addresses SpCyk3. The assay is described as above. In short, it runs like this:
as §1
Turning to NNQRRKPLLLNIGDH, the “SPOT peptide array binding signal intensity” value was no more than 0.

The target in the next assay is SpHof1. Described as above. In short, it runs like this: as §1
As for NNQRRKPLLLNIGDH, the “SPOT peptide array binding signal intensity” value was 93.2.

For a further assay, the target named is SpHof1-2. The description is as above. In short, it runs like this: as §1
Consider NNQRRKPLLLNIGDH, for which the “SPOT peptide array binding signal intensity” value is 2.5.

The target of a further assay is SpHof1-3. The description is as above. In short, it runs like this:
as §1
Take NNQRRKPLLLNIGDH: the “SPOT peptide array binding signal intensity” value is 892.

Another assay deals with SpHse1. The description is as above. In short, it runs like this: as §1
As for NNQRRKPLLLNIGDH, the “SPOT peptide array binding signal intensity” value was 1730.

A further assay concerns the target SpLsb1. The assay is described as above. Put shortly: as §1
Turning to NNQRRKPLLLNIGDH, the “SPOT peptide array binding signal intensity” value is no more than 0.

In a further assay the target is SpLsb4. Described as above. In short, it runs like this:
as §1
In the case of NNQRRKPLLLNIGDH, the “SPOT peptide array binding signal intensity” value is no more than 0.

The target of the next assay is SpMyo1. Described as above. In short, it runs like this:
as §1
Consider NNQRRKPLLLNIGDH, for which the “SPOT peptide array binding signal intensity” value was no more than 0.

Another assay addresses SpNbp2. The description is as above. In short, it runs like this: as §1
Turning to NNQRRKPLLLNIGDH, the “SPOT peptide array binding signal intensity” value came to 133.

Another assay addresses SpPex13. Described as above. Put shortly:
as §1
Take NNQRRKPLLLNIGDH: the “SPOT peptide array binding signal intensity” value is no more than 0.

Another assay addresses SpRvs167. Described as above. Put shortly:
as §1
NNQRRKPLLLNIGDH: the “SPOT peptide array binding signal intensity” value is no more than 0.

The target in another assay is SpSla1-D1-D2. Described as above. Put shortly:
as §1
As for NNQRRKPLLLNIGDH, the “SPOT peptide array binding signal intensity” value was no more than 0.

In another assay the target is SpSla1-D3. The assay is described as above. In short, it runs like this:
as §1
On to NNQRRKPLLLNIGDH, for which the “SPOT peptide array binding signal intensity” value was no more than 0.
